# Assay results: PubChem BioAssay (NCATS)
# Inconclusive results are not listed. A number with no mark means an inactive call. This is one part of the list. Entries that show only a call come without a potency. The source made the active and inactive calls. Calls come from the whole dose curve; as a rule, active = well fitted curve in the direction sought with a large enough effect; inconclusive = small, poorly fitted or top-dose-only effect, or another doubt; inactive = no such curve, though single readings can be large; an effect the other way counts as inactive or inconclusive.
# Key:
# [1] = molecular target: Tumor susceptibility gene 101 protein (Homo sapiens) (UniProt Q99816); assay: qHTS Assay for Iinhibitors of HIV-1 Budding by Blocking the Interaction of PTAP/TSG101: Hit Validation (AID 651600); note: nearly all actives have a fitted effect of over 70% in size; note: potency is the fitted concentration of half-maximal effect
# Tumor susceptibility gene 101 protein (Homo sapiens), sequence (Q99816 whole entry, looked up): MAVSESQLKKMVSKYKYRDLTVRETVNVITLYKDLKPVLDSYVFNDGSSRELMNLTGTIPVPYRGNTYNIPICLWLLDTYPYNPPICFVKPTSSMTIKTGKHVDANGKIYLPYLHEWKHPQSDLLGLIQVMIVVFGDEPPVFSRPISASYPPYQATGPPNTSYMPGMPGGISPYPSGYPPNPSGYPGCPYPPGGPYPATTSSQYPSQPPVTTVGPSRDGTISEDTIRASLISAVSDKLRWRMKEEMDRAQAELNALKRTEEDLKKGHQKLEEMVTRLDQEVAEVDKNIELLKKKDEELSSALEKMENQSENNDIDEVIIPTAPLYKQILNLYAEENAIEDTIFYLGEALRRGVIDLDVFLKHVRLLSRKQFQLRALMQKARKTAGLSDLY
# Procedure, shortened: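 Measuring PTAP–Tsg101 interaction by FP: protein at 10 uM and fluorescent peptide at 50 nM (final), buffer 10 mM HEPES pH 7.5 with 0.15 M NaCl, 3 mM EDTA, 0.1 mM TCEP, 0.01% Tween 20; 20 min incubation, r.t.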
# [2] = molecular target: Rap guanine nucleotide exchange factor 3 (Homo sapiens) (UniProt O95398); assay: Confirmatory qHTS for antagonist of cAMP-regulated guanine nucleotide exchange factor 3 (EPAC1) (AID 1645880); settings: EPAC1 Rap1B-BODIPY-GDP exchange, fluorescence; activity, negative = inhibition: at 115 µM (top of the series); note: nearly all actives have a fitted effect of over 55% in size; note: potency is the fitted concentration of half-maximal effect
# Rap guanine nucleotide exchange factor 3 (Homo sapiens), sequence (O95398 whole entry, looked up): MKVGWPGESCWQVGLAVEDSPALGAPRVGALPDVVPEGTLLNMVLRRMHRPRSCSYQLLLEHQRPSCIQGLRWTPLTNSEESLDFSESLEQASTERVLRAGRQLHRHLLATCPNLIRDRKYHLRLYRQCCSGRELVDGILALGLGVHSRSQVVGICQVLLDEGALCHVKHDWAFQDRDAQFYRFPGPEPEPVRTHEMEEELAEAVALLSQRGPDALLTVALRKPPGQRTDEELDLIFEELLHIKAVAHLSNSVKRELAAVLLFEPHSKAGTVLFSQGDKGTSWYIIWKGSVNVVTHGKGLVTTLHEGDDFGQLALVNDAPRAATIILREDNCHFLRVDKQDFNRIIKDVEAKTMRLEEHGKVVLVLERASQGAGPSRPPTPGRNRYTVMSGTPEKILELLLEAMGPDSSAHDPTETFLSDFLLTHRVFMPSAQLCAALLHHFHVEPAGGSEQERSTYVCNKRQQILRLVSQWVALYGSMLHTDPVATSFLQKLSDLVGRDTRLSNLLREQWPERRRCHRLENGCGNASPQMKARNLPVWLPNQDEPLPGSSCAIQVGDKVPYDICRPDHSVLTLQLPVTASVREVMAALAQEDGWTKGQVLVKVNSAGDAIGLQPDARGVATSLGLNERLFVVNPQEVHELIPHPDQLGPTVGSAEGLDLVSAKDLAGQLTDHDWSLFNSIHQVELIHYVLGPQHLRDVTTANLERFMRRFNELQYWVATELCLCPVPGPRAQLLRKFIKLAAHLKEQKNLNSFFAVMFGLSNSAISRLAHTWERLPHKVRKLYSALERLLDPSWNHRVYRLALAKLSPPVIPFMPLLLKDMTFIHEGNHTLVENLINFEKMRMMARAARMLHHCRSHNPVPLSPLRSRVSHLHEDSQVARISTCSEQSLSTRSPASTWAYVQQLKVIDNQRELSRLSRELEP
# Procedure, shortened: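 Nucleotide exchange uses 100 nM EPAC1, 250 nM RAP1B-BODIPY-GDP and 50 uM GDP, with compounds in a concentration-titration series. After 5 min at room temperature, fluorescence (480 nm ex/540 nm em) is read every 5 min for 30 min. Data are normalized to control ATA and DMSO.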
# [3] = molecular target: Rap guanine nucleotide exchange factor 4 (Homo sapiens) (UniProt Q8WZA2); assay: Confirmatory qHTS for agonist of cAMP-regulated guanine nucleotide exchange factor 4 (EPAC2) (AID 1645884);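 note: nucleotide exchange releases bodipy-GDP from Rap1 and this lowers its fluorescence; nearly all actives have a fitted effect of over 65% in size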; note: potency is the fitted concentration of half-maximal effect
# Rap guanine nucleotide exchange factor 4 (Homo sapiens), sequence (Q8WZA2 whole entry, looked up): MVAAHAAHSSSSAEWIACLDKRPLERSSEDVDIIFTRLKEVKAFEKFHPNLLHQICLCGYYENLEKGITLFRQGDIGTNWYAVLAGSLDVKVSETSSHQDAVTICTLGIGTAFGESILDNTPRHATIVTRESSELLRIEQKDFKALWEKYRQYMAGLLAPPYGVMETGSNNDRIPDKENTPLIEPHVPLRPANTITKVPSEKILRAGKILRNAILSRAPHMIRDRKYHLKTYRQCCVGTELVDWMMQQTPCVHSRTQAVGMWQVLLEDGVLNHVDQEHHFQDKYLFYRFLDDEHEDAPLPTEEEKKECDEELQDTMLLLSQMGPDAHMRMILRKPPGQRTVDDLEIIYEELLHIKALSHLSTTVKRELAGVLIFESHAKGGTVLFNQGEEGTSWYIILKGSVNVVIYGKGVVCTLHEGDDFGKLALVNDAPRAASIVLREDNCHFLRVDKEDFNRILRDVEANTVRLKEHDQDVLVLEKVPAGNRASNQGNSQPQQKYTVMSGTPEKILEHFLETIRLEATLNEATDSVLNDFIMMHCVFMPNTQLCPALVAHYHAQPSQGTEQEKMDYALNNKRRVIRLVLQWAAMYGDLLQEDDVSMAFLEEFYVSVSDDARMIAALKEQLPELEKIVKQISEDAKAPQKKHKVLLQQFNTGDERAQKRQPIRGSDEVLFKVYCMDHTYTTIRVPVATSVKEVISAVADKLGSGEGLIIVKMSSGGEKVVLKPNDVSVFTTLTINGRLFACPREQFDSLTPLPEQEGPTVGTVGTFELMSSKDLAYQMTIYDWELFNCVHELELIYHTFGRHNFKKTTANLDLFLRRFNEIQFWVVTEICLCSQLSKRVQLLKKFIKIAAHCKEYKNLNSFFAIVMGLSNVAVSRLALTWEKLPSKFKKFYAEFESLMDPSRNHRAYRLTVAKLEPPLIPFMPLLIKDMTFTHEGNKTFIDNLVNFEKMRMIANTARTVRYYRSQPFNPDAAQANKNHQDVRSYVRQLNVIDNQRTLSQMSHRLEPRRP
# [4] = molecular target: Rap guanine nucleotide exchange factor 4 (Homo sapiens) (UniProt Q8WZA2); assay: Confirmatory qHTS for antagonist of cAMP-regulated guanine nucleotide exchange factor 4 (EPAC2) (AID 1645885); note: nearly all actives have a fitted effect of over 25% in size; note: potency is the fitted concentration of half-maximal effect
# [5] = molecular target: Rap guanine nucleotide exchange factor 3 (Homo sapiens) (UniProt O95398); assay: Counterscreen qHTS for antagonist of cAMP-regulated guanine nucleotide exchange factor 3 (EPAC1) (AID 1645888);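 note: fluorescence loss as bound BODIPY-GDP is released from Rap1B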
# Procedure, shortened: (§1)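 Rap1B-BODIPY-GDP 250 nM + GDP 50 uM; cpds 7-pt, final 9.74 nM–152 uM (activator mode) or from 7.32 nM upwards (inhibitor mode); RT; FI 480/540 nm at 5 and 30 min, then ± cAMP, reread.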
# [6] = Counterscreen for APE1 Inhibitors: Fluorescent Dye Displacement Assay (AID 2564);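 note: loss of thiazole orange fluorescence as the dye is displaced from duplex DNA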
# Procedure, shortened: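 ThO 250 nM + dsDNA 50 nM (THF abasic site, 5'-TAMRA), Tris-HCl pH7.5/50mM NaCl/2 mM MgCl2/0.01% Tween-20; compounds pin-transferred; ex 480/em 540 nm endpoint. Neutral = no compound; no-DNA ThO wells = negative control.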
# [7] = molecular target: Endonuclease 4 (Escherichia coli (strain K12)) (UniProt P0A6C1); assay: Counterscreen for APE1 Inhibitors: qHTS Assay for Inhibitors of Endonuclease IV (AID 2565)
# Procedure, shortened: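 qHTS concentration-response format; LOPAC1280 tested under APE1-screen conditions. 2 nM enzyme, 15 min compound preincubation at RT, then 50 nM TAMRA/BHQ-2 abasic substrate; kinetic fluorescence read, three reads at 60 s intervals.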
# [8] = molecular target: DNA repair nuclease/redox regulator APEX1 (Homo sapiens) (UniProt P27695); assay: Confirmation qHTS Assay for Inhibitors of the Human Apurinic/apyrimidinic Endonuclease 1 (APE1) (AID 2572); settings: purified APE1, fluorogenic abasic-site DNA cleavage; note: potency is the fitted concentration of half-maximal effect; nearly all actives have a fitted effect of over 30% in size
# DNA repair nuclease/redox regulator APEX1 (Homo sapiens), sequence (P27695 whole entry, looked up): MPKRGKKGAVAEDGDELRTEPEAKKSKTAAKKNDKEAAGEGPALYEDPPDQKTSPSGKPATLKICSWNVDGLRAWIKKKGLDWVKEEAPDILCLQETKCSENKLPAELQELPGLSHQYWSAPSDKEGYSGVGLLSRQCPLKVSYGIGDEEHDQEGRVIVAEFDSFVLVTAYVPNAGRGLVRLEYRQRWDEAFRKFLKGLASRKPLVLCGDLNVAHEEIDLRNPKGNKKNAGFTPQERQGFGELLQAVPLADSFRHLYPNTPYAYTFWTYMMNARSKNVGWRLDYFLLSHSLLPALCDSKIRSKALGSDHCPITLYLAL
# Procedure, shortened: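 Enzyme and test compound were incubated for 15 min at room temperature, after which a 50 nM (final) double-stranded abasic-site substrate bearing 5'-TAMRA and 3'-BHQ-2 was added. Incision was followed as fluorescence increase over three reads.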
# [9] = molecular target: DNA repair nuclease/redox regulator APEX1 (Homo sapiens) (UniProt P27695); assay: qHTS FP-Based Assay for Inhibitors of the Human Apurinic/apyrimidinic Endonuclease 1 (APE1) (AID 2573)
# [10] = molecular target: Rap guanine nucleotide exchange factor 3 (Homo sapiens) (UniProt O95398); assay: Counterscreen qHTS for agonist of cAMP-regulated guanine nucleotide exchange factor 3 (EPAC1) (AID 1645889); note: nearly all actives have a fitted effect of over 40% in size; note: potency is the fitted concentration of half-maximal effect
# Procedure, shortened: as §1
structure (smiles),measurement,setting,value
CCN(CC)c1ccc2cc(S(=O)(=O)c3ccc(Cl)cc3)c(=O)oc2c1,Potency,[1],18.3 µM (active)
same,Potency,[2],inactive
same,Potency,[3],100 µM (active)
same,Potency,[4],42.6 µM (active)
same,Potency,[5],inactive
N#Cc1c(-c2cccs2)nc(SCC(=O)c2ccc(Br)cc2)[nH]c1=O,outcome,[6],inactive
same,outcome,[7],inactive
same,Potency,[8],15.8 µM (active)
same,outcome,[9],inactive
same,Potency,[2],22.4 µM (active)
same,activation,[3],"8.4% [at 17.1 µM, percent relative to cAMP agonist control]"
same,Potency,[4],inactive
same,activation,[10],12.5% [at 30.8 µM]
Cc1ccc[n+](-c2nc([O-])sc2C=O)c1,Potency,[1],4.61 µM (active)
same,Potency,[2],inactive
same,Potency,[3],100 µM (active)
same,Potency,[4],inactive
same,Potency,[5],inactive
same,Potency,[10],39.8 µM (active)
CCCn1c(O)c(N=Nc2ccc3ccccc3n2)c2ccccc21,Potency,[1],inactive
same,Potency,[2],inactive
same,Potency,[3],100 µM (active)
same,Potency,[4],21.3 µM (active)
same,Potency,[5],inactive
Cc1ccc(OCc2nc3ccccc3n2CC(C)C)cc1,Potency,[2],inactive
same,Potency,[3],inactive
same,Potency,[4],inactive
same,Potency,[10],inactive
COCCn1c2nc(=O)n(-c3ccccc3)c(=O)c-2nc2ccccc21,Potency,[2],inactive
same,Potency,[3],100 µM (active)
same,Potency,[4],75.7 µM (active)
same,Potency,[10],39.8 µM (active)
O=c1c(/C=C(\O)c2ccc(F)cc2)nc2ccccc2n1-c1ccccc1,Potency,[1],inactive
same,Potency,[2],inactive
same,Potency,[3],100 µM (active)
same,Potency,[4],inactive
same,Potency,[5],inactive
CCOc1cccc2sc(N3CCN(C(=O)C(C)(C)C)CC3)nc12,Potency,[2],inactive
same,Potency,[3],inactive
same,outcome,[4],inactive [at 12.7 µM]
same,Potency,[10],inactive
Cc1[nH]c2ccccc2c1C(c1ccccc1)c1ccc(Cl)s1 (configuration not stated),Potency,[2],inactive
same,Potency,[3],inactive
same,Potency,[4],inactive
same,Potency,[5],inactive
same,Potency,[10],inactive
COc1ccc2c3c(cccc13)C(=O)CC2,Potency,[1],18.3 µM (active)
same,Potency,[2],inactive
same,Potency,[3],112 µM (active)
same,Potency,[4],inactive
same,Potency,[10],31.6 µM (active)
Cc1cc2nc3c(=O)[nH]c(=O)[nH]c3nc2c([N+](=O)[O-])c1N,Potency,[1],13 µM (active)
same,Potency,[2],inactive
same,Potency,[3],100 µM (active)
same,Potency,[4],inactive
same,Potency,[5],inactive
same,Potency,[10],56.2 µM (active)
